In the library only some 2.4% were active in any assay of this set; here they are far more common.
TMEM16A inh: blocks the mouse calcium-activated chloride channel TMEM16A. HEK293 TMEM16A/YFP iodide influx fluorescence, ionomycin. normalized B-score (activity score, 25-100; higher = stronger inhibition) at 10 µM. hit rate 1.2% among 310,000. AID 588511;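 active = ratio plate-corrected score three or more library SD toward inhibition, starting fluorescence score within five deviations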;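 also: score derived from kinetic fluorescence span divided by baseline fluorescence per well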
CHT inh: inhibits the human high affinity choline transporter. Q9GZV3. AID 488975. B-score at 10 µM. hit rate 0.86% among 310,000. CHT-expressing cells, membrane potential dye, choline response; hits give low values;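 active = B-score over 3 SD under the library average, and starting fluorescence ratio not unusually high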;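 also: choline stimulus applied at its EC90 after an EC20 pre-addition; B-score computed on integrated fluorescence ratio after choline addition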
Target sequence (Q9GZV3 whole entry, looked up): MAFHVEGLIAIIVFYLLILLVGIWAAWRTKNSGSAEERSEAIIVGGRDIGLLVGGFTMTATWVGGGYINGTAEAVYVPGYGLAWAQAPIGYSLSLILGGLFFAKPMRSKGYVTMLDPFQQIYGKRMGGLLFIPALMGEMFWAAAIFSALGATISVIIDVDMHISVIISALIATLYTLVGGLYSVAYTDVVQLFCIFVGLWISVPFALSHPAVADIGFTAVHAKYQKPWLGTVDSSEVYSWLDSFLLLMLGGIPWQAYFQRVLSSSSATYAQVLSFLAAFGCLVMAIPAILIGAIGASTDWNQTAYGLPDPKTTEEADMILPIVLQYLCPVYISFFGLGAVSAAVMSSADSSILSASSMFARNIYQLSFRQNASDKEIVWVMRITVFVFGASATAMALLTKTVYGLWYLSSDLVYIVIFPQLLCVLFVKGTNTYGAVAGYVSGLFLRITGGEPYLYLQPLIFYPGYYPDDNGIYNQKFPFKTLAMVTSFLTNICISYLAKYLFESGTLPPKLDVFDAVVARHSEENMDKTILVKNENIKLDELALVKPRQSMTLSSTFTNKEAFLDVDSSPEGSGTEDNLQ
ANO1 activ: activates or potentiates the mouse TMEM16A chloride channel. hit rate 0.3% among 340,000. HEK293 TMEM16A/YFP-H148Q/I152L, iodide quench fluorescence; hits give low values. Q8BHY3. B-score at 10 µM;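 active = fluorescence-ratio B-score plate-corrected deviation score at least 3 library SD below zero, with starting fluorescence score within 5 deviations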;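 also: channel opened by trigger with iodide after compound preincubation; score built on the fluorescence ratio of max minus min over baseline; more negative score means more quench and so TMEM16A activation or potentiation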
CHT allo act: human CHT allosteric activation; CHT-expressing cells, membrane potential dye, choline EC20; hits give high values; LV-AA mutant CHT in HEK293 cells; Q9GZV3; B-score at 10 µM; hit rate 0.49% among 310,000;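 active = initial fluorescence not abnormally high and integrated response B-score, plate-corrected, over 3 SD above library mean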
Starred values were filed as active, the others as inactive; i = inactive; nt = no result shown.

SMILES	TMEM16A inh	CHT inh	ANO1 activ	CHT allo act
Cc1ccc(S(=O)(=O)N2CCC(C(=O)OCC(=O)NCCc3ccccc3)CC2)cc1C	i	i	i	i
Cc1ccc(C)c(/C=N/NC(=S)NCCc2ccccc2)c1	100*	i	i	i
CCOC(=O)C1=C(N)Oc2cc(O)ccc2C1c1ccc(Br)cc1 (stereo not given)	i	i	i	i
Cc1nnc(SCc2nnc(-c3ccccc3Br)o2)s1	i	i	-7.9*	i
COc1ccc(CC(=O)Nc2cccc(-c3nnc(-c4cccc(C)c4)o3)c2)cc1OC	100*	i	i	i
C#CCOCCOCCOCCNc1nc(N2CCN(C(=O)CCCCCCCCCCNC(=O)[C@H]([C@@H](C)CC)n3cc(CCCCCN)nn3)CC2)nc(N2CCN(C(=O)CCCCCCCCCCNC(=O)[C@H]([C@@H](C)CC)n3cc(CCCCN=C(N)N)nn3)CC2)n1	i	i	-28*	i
Cc1nnc(SC(C)C(=O)Nc2ncc(Cl)cc2Cl)n1Cc1ccccc1 (stereo not given)	i	i	-20*	i
COc1ccc(Cl)cc1NC(=S)NCCSc1ccc(C)cc1	100*	i	i	i
CC1CN(CC(=O)NCc2ccc(F)cc2)CC(C)O1 (stereo not given)	i	i	i	i
CCn1c(N)c(C(=O)NC)sc1=S	100*	i	i	i
CC1(C)CC2CC(C)(CN2S(=O)(=O)c2ccc(C(=O)Nc3cc(S(=O)(=O)N4CCOCC4)ccc3Cl)cc2)C1 (stereo not given)	i	i	-12*	i
CCN(CC)c1ccc(C(=C2C=CC(=[N+](CC)CC)C=C2)c2ccccc2)cc1	nt	nt	-12*	nt
COC(=O)C1(CC2CC(c3ccccc3)=NO2)CCN(C(=O)OC(C)(C)C)CC1 (stereo not given)	25*	i	i	i
O=C(NNC(=O)c1ccc(NC(=O)c2ccccc2)cc1)c1ccccc1	i	i	i	i
Cc1cc(NC(=O)NC2CCCN2S(=O)(=O)c2ccc(Cl)cc2)no1 (stereo not given)	i	i	i	i
CCOC(=O)Cc1nn(Cc2nc(-c3ccc(C)cc3)cs2)c(=O)c2ccccc12	25*	i	i	i
CC(C)NCC(O)Cn1c2c(c3ccccc31)CCc1c-2cnn1-c1ccccc1 (stereo not given)	i	-6.5*	i	i
CC(=O)c1sc2nc(-c3ccco3)ccc2c1N	i	i	i	i
Fc1ccc(Sc2cc(Cl)c(-c3ccccc3)nn2)cc1	i	i	i	i
CCOc1ccc(OCCC(=O)OCC(=O)Nc2ccc(C)c(S(=O)(=O)N3CCCCC3)c2)cc1	100*	i	i	i
O=C(NCc1ccc2c(c1)OCO2)C1CCN(S(=O)(=O)c2ccc(Br)s2)CC1	i	i	-6.9*	i
COc1ccc([N+](=O)[O-])cc1NC(=O)Cc1ccccc1Cl	i	i	i	i
Cc1cccc(N(C)S(=O)(=O)c2ccc3[nH]c(=O)c(=O)[nH]c3c2)c1	i	i	i	i
CCOC(=O)C(CSCc1ccccc1)NC(=O)OC(C)(C)C (stereo not given)	i	i	i	i
COc1ccc(CC(=O)Nc2ccc(-c3nnc(-c4ccccc4)o3)cc2)cc1OC	i	i	i	i
SMILES	TMEM16A inh	CHT inh	ANO1 activ	CHT allo act
CCOC(=O)C1CCCN(C(=O)c2ccc3c(c2)N(Cc2ccccc2)C(=O)c2ccccc2S3=O)C1 (stereo not given)	i	i	i	i
CCOc1ccc(/C=N/NC(=O)c2nnn(-c3nonc3N)c2COc2ccc(F)cc2)cc1	i	i	-5.8*	i
COc1cccc(CNc2ccc([N+](=O)[O-])cc2Cl)c1O	25*	i	i	i
COc1cc([N+](=O)[O-])ccc1NC(=S)NNC(=O)c1ccc2c(c1)OCO2	100*	-5.7*	i	i
Cc1ccc(S(=O)(=O)c2c(N)n(Cc3ccco3)c3nc4ccccc4nc23)cc1C	25*	i	i	i
COc1ccccc1-c1nc(C#N)c(N2CCCCCC2)o1	i	i	i	i
CCCCNC(=O)CSc1nc2cc(OC)c(OC)cc2c(=O)n1Cc1ccc(OC)cc1	i	i	i	i
CCOc1cc(C)c(-c2onc(C(F)(F)F)c2-c2csc(C)n2)c(O)c1	100*	i	i	i
CC(C)OC(=O)CSc1nnc(-c2cnccn2)n1C	i	i	-5.8*	i
CCOC(=O)c1cnc(-n2nc(C)cc2C)nc1NCc1ccccc1	100*	i	i	i
NC(=O)C(c1ccc(Cl)cc1Cl)c1ncc(C(F)(F)F)cc1Cl (stereo not given)	i	i	i	i
CC(C)c1ccc(C2=C(O)c3ccccc3C(=O)C2=O)cc1	25*	i	i	i
CCSc1nc2c(c(=O)[nH]c(=O)n2C)n1CC(O)COc1ccccc1C (stereo not given)	i	i	-4.6*	i
Cc1cccc(C2(c3cccc(C)c3)CC2C(=O)Nc2ccc([N+](=O)[O-])cc2O)c1 (stereo not given)	100*	i	i	i
CSc1nc2ccc(Cl)cc2[nH]1	i	i	i	i
CC(OC(=O)/C(C#N)=C/c1ccc(N(C)C)cc1)C(=O)N(C)Cc1ccccc1 (stereo not given)	i	i	-10*	i
Cc1cc(Br)ccc1OCC(=O)NNC(=O)C(=O)Nc1ccccc1	i	i	i	i
Cc1cccc(NC(=O)c2cc(-c3cc(C)ccc3O)n[nH]2)c1	i	i	i	i
Cc1ccc(NC(=O)CN(C)C(=O)CNC(=O)c2sc3ccccc3c2Cl)cc1	i	i	i	i
